According to PubChem BioAssay (Tox21):
Inconclusive results are not listed. A call without a number means that no potency is given here. Calls of active or inactive are those of the source. The call rests on the fitted dose curve; in most records, active means well fitted inhibition curve with a large enough effect in the repeat runs; inconclusive means weak or mixed curves, or effect the other way; inactive means no such curve, though single readings can be large or run the other way.

Assay: qHTS assay to identify small molecule antagonists of the retinoic acid receptor (RAR) signaling pathway (AID 1159552; further: nearly all actives have a fitted effect of over 50% in size)
Conditions: C3RL4 RARE luciferase reporter, retinol-stimulated, 6 h; series mostly up to 92.4 µM
Text: National Center for Advancing Translational Sciences [NCATS]
NIH Chemical Genomics Center [NCGC]
U.S. Environmental Protection Agency [EPA]
National Institutes of Environmental Health Sciences [NIEHS]
National Toxicology Program [NTP]
U.S. Food and Drug Administration [FDA]
All-trans Retinoic acid (atRA) is the potent natural metabolite of retinol and plays an important role in normal embryonic development and maintenance of cellular phenotype in adult animals. atRA is the activating ligand for the retinoic acid receptors (RARs) which form heterodimers with retinoid X receptors (RXRs) on the retinoic acid response element (RARE). Through activation of the RAR/RXRs nuclear receptors, atRA regulates the transcription of a large number of protein-coding genes and regulatory RNAs. Intracellular levels of atRA are controlled by the retinol signaling pathway (RSP) that regulates the biosynthesis and catabolism of atRA to maintain physiological levels. Chemicals that interfere with the RSP can cause abnormal intracellular levels of atRA and therefore are potential developmental toxicants. To assess compounds for the potential adverse effect on embryonic development through interfering with retinol signaling, a cell-based RARE luciferase reporter gene assay was used. C3RL4 cell line (OARSA/CFSAN/FDA, Laurel, MD) was used to screen Tox21 10K compound library for identifying inhibitors of the RSP.
Tox21 Assay Protocol Summary:
C3RL4 cells were seeded at 1,000/well in 4 uL of assay medium into white solid 1,536-well tissue culture plates (Greiner Bio-One North America Inc. Monroe, NC) using a Multidrop Combi (Thermo Scientific, Waltham, MA) dispenser. After incubation at 37 C and 5% CO2 for an overnight, 23 nL of compounds dissolved in DMSO, positive control or DMSO only were transferred by a Pintool station (Kalypsys, San Diego, CA). One ul of 1 uM (final concentration) of Retinol was added right after the compound addition by using a Flying Reagent Dispenser (FRD) (Aurora Discovery, San Diego, CA). After 6 hr incubation at 37 C and 5% CO2, 5 uL of Amplite Luciferase reagent (AAT Bioquest Inc. Sunnyvale, CA) was added to each assay plate using an FRD. Luminescence was quantified on a ViewLux plate reader (PerkinElmer, Waltham, MA) after 30 min incubation at room temperature.
Potency means the concentration at half of the fitted maximal effect.

Row | Structure (SMILES) | Potency
1 | O=C(O)c1ccc(Cl)c(Cl)c1 | inactive
2 | OCCN1CCN(CC/C=C2/c3ccccc3Sc3ccc(C(F)(F)F)cc32)CC1 | 26.6 µM (active)
3 | CCCCCCCCCCCCCCCCCC[N+](C)(C)Cc1ccccc1 | 24.6 µM (active)
4 | O=c1[nH]sc2ccccc12 | 17.2 µM (active)
5 | Cc1cc(O)c(C(C)(C)C)cc1C(C)(C)C | 54.5 µM (active)
6 | CC(C)(C)NC(=O)[C@@H]1C[C@@H]2CCCC[C@@H]2CN1C[C@@H](O)[C@H](Cc1ccccc1)NC(=O)[C@H](CC(N)=O)NC(=O)c1ccc2ccccc2n1 | 55.2 µM (active)
7 | Nc1ccccc1O | inactive
8 | CCCCCCCCCOC(=O)c1ccc(O)cc1 | inactive
9 | O=c1[nH]cnc2nc[nH]c12 | inactive
10 | CCCCCCCCOC(=O)c1ccc(O)cc1 | inactive
11 | CCC(C)(C)C1CCCCC1OC(C)=O (stereo not given) | inactive
12 | CC(C)OC(=O)c1cc2c(OCC(O)CNC(C)(C)C)cccc2[nH]1 (stereo not given) | inactive
13 | COc1ccc(-c2ccc3cc(C(=O)O)ccc3c2)cc1C12CC3CC(CC(C3)C1)C2 | inactive
14 | C/C=C(\C)C(=O)OCc1ccccc1 | inactive
15 | Nc1c(Cl)cc(Cl)cc1Cl | inactive
16 | CN(C)CCCOC1(Cc2ccccc2)CCCCCC1 | inactive
17 | CN(C)c1ccc(C2(c3ccc(N(C)C)cc3)OC(=O)c3cc(N(C)C)ccc32)cc1 | inactive
18 | O=C1C=CC(=O)N1 | 8.86 µM (active)
19 | CCN(CCC#N)c1ccc(N=Nc2c(Cl)cc([N+](=O)[O-])cc2Cl)cc1 | inactive
20 | Nc1ccc2cc(S(=O)(=O)O)cc(O)c2c1N=Nc1ccccc1C(F)(F)F | inactive

Row | Structure (SMILES) | Potency
21 | CC[C@H]1O[C@]2(CC[C@@H]1C)C[C@@H]1C[C@@H](C/C=C(\C)C[C@@H](C)/C=C/C=C3\CO[C@@H]4[C@H](O)C(C)=C[C@@H](C(=O)O1)[C@]34O)O2 | 42.9 µM (active)
22 | [Cl][Bi]([Cl])([c]1ccccc1)([c]1ccccc1)[c]1ccccc1 | 3.83 µM (active)
23 | S=c1[nH]c2ccccc2s1 | inactive
24 | OCCN(CCO)c1nc(N2CCCCC2)c2nc(N(CCO)CCO)nc(N3CCCCC3)c2n1 | inactive
25 | CCC(N)(CO)CO | inactive
26 | Clc1ccc2cc3ccccc3cc2c1 | inactive
27 | O=C1CCCCCN1SSN1CCCCCC1=O | 24.3 µM (active)
28 | O=C(Nc1cccc([N+](=O)[O-])c1)c1cc2ccccc2cc1O | inactive
29 | Cc1[nH]nc2c1N=C(c1ccccc1Cl)c1cc([N+](=O)[O-])ccc1N2 | 30.6 µM (active)
30 | NNc1nc(-c2ccc([N+](=O)[O-])cc2)cs1 | inactive
31 | Fc1ccc(C(c2ccc(F)cc2)N2CCN(C/C=C/c3ccccc3)CC2)cc1 | inactive
32 | N=C1C=CC(=C(c2ccc(N)cc2)c2ccc(N)cc2)C=C1 | 13.7 µM (active)
33 | Cc1cc(N)c(S(=O)(=O)O)cc1Cl | inactive
34 | Oc1ccc(N=Nc2ccccc2)cc1 | inactive
35 | CN(C)[C@@H]1C(=O)C(C(N)=O)=C(O)[C@@]2(O)C(=O)C3=C(O)c4c(O)ccc(Cl)c4[C@@H](O)[C@H]3C[C@@H]12 | inactive
36 | COc1ccc(CN2CCN(C(c3ccc(F)cc3)c3ccc(F)cc3)CC2)c(OC)c1OC | 26.6 µM (active)
37 | O=Cc1cc(O)ccc1Br | inactive
38 | NC(=O)N1C(=O)C(C(=O)c2cc(Cl)cs2)c2cc(F)c(Cl)cc21 (stereo not given) | inactive
39 | CN(C)[C@@H]1C(=O)C(C(N)=O)=C(O)[C@@]2(O)C(=O)C3=C(O)c4c(O)cccc4C[C@H]3C[C@@H]12 | inactive
40 | CCCC(c1cc(C(C)(C)C)c(O)cc1C)c1cc(C(C)(C)C)c(O)cc1C | 27.6 µM (active)
